Reference: PubChem BioAssay

system: Lefty1; test: Lefty1 protein binding to printed compounds – biochemical, small-molecule microarray, 635/667 nm fluorescence, primary screen (AID 1139); details: fluorescence 635/667, higher = more signal

In order of rising composite z-score:
1. Cc1cc2c(nc1C)CCCCN2CC(C)ON=C[C@@H](C)[C@H](OCc1ccccc1)C(C)C (stereo not given in full)  -0.913
2. O=C(NN=C1C[C@@H](O)[C@@H](O)[C@@H]2[C@@H]3C(=O)N(C4CCCCC4)C(=O)[C@@H]3CC[C@H]12)OCc1ccccc1  -0.422
3. COc1ccc(COC(=O)NN=C2C[C@@H](O)[C@@H](O)[C@@H]3[C@@H]4C(=O)N(Cc5ccccc5)C(=O)[C@@H]4CC[C@H]23)cc1  -0.403
4. CC(C)CON=C1C[C@@H](O)[C@@H](O)[C@@H]2[C@@H]3C(=O)N(C[C@@H]4CCCO4)C(=O)[C@@H]3CC[C@@H]12  -0.399
5. COc1ccc(O[C@H]2C=C[C@@H](c3ccccc3)O[C@@H]2CON=C(C)CCC(=O)OC[C@H]2O[C@H](c3ccccc3)C=C[C@@H]2Oc2ccc(OC)cc2)cc1  -0.162
6. COC(=O)CC=C[C@@H](C)[C@H](OCc1cccc(-c2ccccc2)c1)C1CCCCC1  0.0133
7. Cc1ccc(S(=O)(=O)n2c3ccccc3c3nnc(C(=O)c4ccccc4)nc32)cc1  0.0671
8. CCCNC(=O)OC[C@H]1O[C@H](CCON=C(C)CCC(=O)OC[C@H]2O[C@H](c3ccccc3)C=C[C@@H]2Oc2ccc(OC)cc2)C=C[C@@H]1Oc1ccc(OC)cc1  0.171
9. COC(=O)CC=C[C@@H](C)[C@@H](C=NOC[C@@H](O)[C@H]1O[C@@H]2OC(C)(C)O[C@@H]2[C@H]1O)NS(=O)(=O)c1ccc(C)cc1  0.223
10. COc1ccc(O[C@H]2C=C[C@@H](c3ccccc3)O[C@@H]2CON=CC[C@@H]2C=C[C@H](OC(C)=O)[C@@H](COC(C)=O)O2)cc1  0.257
11. C[C@@H](c1ccccc1)N1C(=O)[C@H]2[C@H]3[C@H](O)[C@H](O)CC(=NOCc4ccccc4)[C@H]3CC[C@H]2C1=O  0.295
12. O=C(NN=C1C[C@@H](O)[C@@H](O)[C@@H]2[C@@H]3C(=O)N(Cc4ccccc4)C(=O)[C@@H]3CC[C@@H]12)OCc1ccccc1  0.321
13. CCOC(=O)[C@H](CC(C)C)NC(=O)CCC1CC(OC(=O)NCc2ccc3c(c2)OCO3)CC2(CCCC(COC(=O)NCc3cccc(C(F)(F)F)c3)O2)O1 (stereo not given in full)  0.389
14. C=CC[C@@H]1C=C[C@H](ON=C(C)CCC(=O)OC[C@H]2O[C@H](c3ccccc3)C=C[C@@H]2Oc2ccc(OC)cc2)[C@@H](CO)O1  0.443
15. CCc1cc2c(nc1CC)CCN(CCC(C)=NO[C@H](C)c1cn([C@H](CO)Cc3ccccc3)nn1)C2  0.531
16. O=C1C[C@@H](O)[C@@H](O)[C@@H]2[C@@H]3C(=O)N(Cc4ccccc4)C(=O)[C@@H]3CC[C@@H]12  0.551
17. C[C@@H](c1ccccc1)N1C(=O)[C@H]2[C@H]3[C@H](O)[C@H](O)CC(=NO[C@@H]4O[C@H](CO)[C@@H](O)[C@H](O)[C@H]4O)[C@H]3CC[C@H]2C1=O  0.554
18. COC(=O)[C@H](C)NC(=O)CCC1CC(OC(=O)NCc2cccc3ccccc23)CC2(CCCC(COC(=O)NCC(c3ccccc3)c3ccccc3)O2)O1 (stereo not given in full)  0.554
19. CCCNC(=O)OC[C@H]1O[C@H](CCON=Cc2ccc(C(=O)N3[C@H](c4ccc(C)cc4)[C@@H](C)CC[C@H]3C(=O)OC)cc2)C=C[C@@H]1Oc1ccc(OC)cc1  0.58
20. CCOC(=O)[C@H](CC(C)C)NC(=O)CCC1CC(OC(=O)NCc2cccc3ccccc23)CC2(CCCC(COC(=O)NCCC(C)C)O2)O1 (stereo not given in full)  0.606
21. CCOC(=O)CCN1C(=O)[C@H]2[C@H]3[C@H](O)[C@H](O)CC(=NNC(=O)OCc4ccccc4)[C@@H]3CC[C@H]2C1=O  0.699
22. CCO[C@H](c1cc(OC)cc([N+](=O)[O-])c1OC)[C@H](C)C=CCC(=O)OC  0.747
23. COC(=O)[C@H](C)NC(=O)CCC1CC(OC(=O)NCc2ccc3c(c2)OCO3)CC2(CCCC(COC(=O)NCc3cccc(C(F)(F)F)c3)O2)O1 (stereo not given in full)  1.15
24. COC(=O)[C@H](C)NC(=O)CCC1CC(OC(=O)NCCc2ccc(F)cc2)CC2(CCCC(COC(=O)NCc3cccc(C(F)(F)F)c3)O2)O1 (stereo not given in full)  1.43
25. CO[C@@H]1COC(=O)CC=C[C@@H](C)[C@@H]2C=C[C@H](O)[C@@H](COC(=O)CC=C[C@H]1C)O2  1.66
